Screening data: PubChem, Broad Institute
NOMO-1 viab – STK33 inhibitor candidate reducing NOMO-1 cell viability. 37,000 compounds, 7.5% hits. inhibition, % (concentration not given with the values). NOMO-1 AML viability, CellTiter-Glo luminescence, 72 h. AID 2330; in the data active = inhibition above about 80%; inconclusive = no clear call, values can overlap the other calls
Hedgehog inh – blocks Sonic Hedgehog signaling; 22,000 compounds, 2.1% hits; Shh-LIGHT2 Gli-luciferase reporter, 30 h; inhibition, % (test concentration not listed); AID 2313;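 active = mean inhibition across valid replicates above about 65%, limit read from the data; inconclusive = mean under the limit, yet half or more replicates past it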;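 also: pathway switched on by Shh-conditioned medium diluted 1 in 25 in low serum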
PD-1 reverse act – activators reversing PD-1 mediated T-cell inhibition. 29,000 tested, under 10 active. primary human CD4 T cells, PD-L1 beads, CellTiter-Glo 96 h. activation, % (test concentration not listed); call rule not given here;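 also: 0% = median vehicle wells and 100% = positive control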
* marks the source's active call; other numbers are inactive results; ? = inconclusive; . = no result given. Rows were chosen to be rich in hits. Some 7.7% of all compounds tested hit in one or more screens of this group.

SMILES	NOMO-1 viab	Hedgehog inh	PD-1 reverse act
c1ccc2c(c1)OCC(c1nn3c(Cn4cnc5ccccc54)nnc3s1)O2 (configuration not stated)	41.8	.	-3.9
Cc1nn(C)c(C)c1NC(=O)CSc1nnc(-c2cccc(Br)c2)n1-c1ccccc1	-9.1	.	-0.9
C[C@@H]1CN([C@@H](C)CO)C(=O)c2cccc(NC(=O)CCCCCC(=O)Nc3ccccc3N)c2O[C@@H]1CN(C)Cc1ccccc1	87.7*	.	2.2
CN(CC(=O)Nc1ccc(F)c(Cl)c1)S(=O)(=O)c1ccc(F)cc1	1.6	.	.
Cc1nc2ccccc2n1CC(O)COCC1CC=CCC1 (configuration not stated)	40.6	.	0.6
C[C@@H]1CN([C@H](C)CO)C(=O)c2cccc(NC(=O)Nc3ccc(F)cc3)c2O[C@H]1CN(C)S(=O)(=O)c1cccs1	13.0	-11.5	0.7
Cc1cc2ccccc2n2c(SCC(N)=O)nnc12	21.4	.	.
C[C@@H]1CN([C@@H](C)CO)C(=O)c2cc(NC(=O)Nc3ccc(C(F)(F)F)cc3)ccc2O[C@H]1CN(C)C(=O)Nc1ccc(F)cc1	39.4	21.4	.
CN(C)/C=C/C(=O)c1ccc2c(c1)CCC(C)(C)O2	120.8*	51.4	-0.2
C[C@H]1CN([C@@H](C)CO)C(=O)Cc2cc(NC(=O)NC3CCCCC3)ccc2O[C@H]1CN(C)Cc1ccc(C(=O)Nc2ccccc2N)cc1	138.8*	.	0.7
C[C@H]1CN([C@@H](C)CO)C(=O)Cc2cc(NS(=O)(=O)c3cccs3)ccc2O[C@H]1CN(C)Cc1ccc(C(=O)Nc2ccccc2N)cc1	140.6*	.	-4.2
COc1ccc2c(c1)C(C)(CC#N)C(=O)N2C (configuration not stated)	-0.6	-20.9	0.1
CCOC(=O)c1c(NC(=O)c2nn(CC)cc2Br)c(C#N)nn1-c1ccccc1	8.7	.	-0.2
COC(=O)/C=C/S(=O)(=O)c1ccc(NC(C)=O)cc1	125.5*	94.4*	-4.8
C[C@@H]1CN([C@H](C)CO)C(=O)Cc2cc(NC(=O)Nc3ccc(C(F)(F)F)cc3)ccc2O[C@H]1CN(C)Cc1ccc2c(c1)OCO2	-12.8	.	.
Cc1cc(C(=O)Oc2c(C)cc(C(=O)O)c(O)c2C)c(O)c(C)c1O	24.4	1.6	0.6
COC(=O)CSc1nnc(-c2cccs2)n1-c1ccc(Cl)cc1	101.0*	.	-0.5
CC(=O)c1c(C)oc2ccc(N(C(=O)c3ccncc3)S(=O)(=O)c3ccc(F)cc3)cc12	31.1	.	0.3
Nc1c2c(nc3ccccc13)CCCC2	12.0	-17.5	.
O=C1c2ccccc2C(=O)N1CSc1nc2ccccc2s1	39.8	7.0	-0.5
CC(=O)Nc1ccccc1SCC(=O)Nc1ccc(C)cc1	34.0	.	-6.0
C[C@H]1CN([C@@H](C)CO)C(=O)Cc2cc(NS(=O)(=O)c3ccc(Cl)cc3)ccc2O[C@H]1CN(C)CC1CCCCC1	135.3*	22.8	-11.7
NC(=O)CSc1nc2ccccc2n1CC(=O)N1CCCCC1	32.5	.	-4.2
COC(=O)COc1cccc(NC(=O)c2ccc(Cl)c(Cl)c2)c1	108.4*	.	-0.3
COc1ccc(N(C(C)C(=O)Nc2cc(Cl)ccc2C)S(C)(=O)=O)cc1 (configuration not stated)	23.9	.	-0.1
SMILES	NOMO-1 viab	Hedgehog inh	PD-1 reverse act
C[C@@H]1CN([C@H](C)CO)C(=O)Cc2cc(NC(=O)Nc3cccc4ccccc34)ccc2O[C@H]1CN(C)Cc1ccc(C(=O)Nc2ccccc2N)cc1	-19.5	.	-1.8
C[C@@H]1CN([C@@H](C)CO)C(=O)c2cc(NC(=O)c3ccncc3)ccc2O[C@H]1CN(C)Cc1ccc(-c2ccccc2)cc1	28.5	.	-0.5
C[C@@H]1CN([C@H](C)CO)C(=O)c2cc(NC(=O)c3ccncc3)ccc2O[C@H]1CN(C)Cc1ccc(-c2ccccc2)cc1	93.0*	89.2*	-1.8
COc1cc(C2c3c(oc4ccc(Cl)cc4c3=O)C(=O)N2Cc2ccco2)cc(Br)c1O (configuration not stated)	42.8	.	-1.1
C[C@@H]1CN([C@H](C)CO)C(=O)Cc2cc(NC(=O)C3CCCCC3)ccc2O[C@H]1CN(C)Cc1ccc(Cl)c(Cl)c1	?	-23.3	-0.9
C[C@H]1CN([C@@H](C)CO)C(=O)c2cc(NC(=O)Nc3ccc4c(c3)OCO4)ccc2O[C@H]1CN(C)Cc1ccc2c(c1)OCO2	93.2*	.	0.2
Cc1ccc(S(=O)(=O)Nc2cccc3c2O[C@@H](CN(C)C(=O)NC2CCCCC2)[C@@H](C)CN([C@H](C)CO)C3=O)cc1	100.4*	?	0.5
C[C@H](CO)N1C[C@H](C)[C@@H](CN(C)Cc2ccc(C(F)(F)F)cc2)Oc2ccc(NC(=O)Nc3ccccc3)cc2C1=O	63.2	-17.4	.
CCc1cc(=O)oc2cc(OCc3cc(C(=O)OC)oc3C)ccc12	-0.5	.	-1.2
